TPT1 inh – Candida albicans TPT1 enzyme inhibitors, primary screen, biochemical, fluorescence polarization; tRNA 2'-phosphotransferase TPT1 (Candida albicans SC5314); recombinant caTPT1, FP RNA substrate dephosphorylation; inhibition, % at 5 µM; hit rate 0.81% among 300,000;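 active = inhibition above the mean of all tested compounds plus 3 SD, set per screening campaign, cut at about 24% in these data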
Rpn11 block – Rpn11 (PSMD14) deubiquitinase inhibitors, primary screen, biochemical, fluorescence polarization, uHTS; human 26S proteasome, Ub4-pepOG fluorescence polarization; 20S core pre-blocked with epoxomicin; inhibition, % at 20 µM; hit rate 0.59% among 360,000; AID 588493, 2011;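 active = inhibition at 20 µM, scaled to each plate's controls, above about 33%, limit read from the data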
HNF4A DNA FP – change in binding of human HNF4A to DNA, primary screen, biochemical, fluorescence polarization, FITC-DNA | Hepatocyte nuclear factor 4-alpha (Homo sapiens), P41235 | 1 h | activity change, % at 10 µM | hit rate 0.3% among 360,000 | AID 1224865, 2016; in the data active = activity change above about 30%, passing the limit was not always enough
Target sequence (P41235 whole entry, looked up): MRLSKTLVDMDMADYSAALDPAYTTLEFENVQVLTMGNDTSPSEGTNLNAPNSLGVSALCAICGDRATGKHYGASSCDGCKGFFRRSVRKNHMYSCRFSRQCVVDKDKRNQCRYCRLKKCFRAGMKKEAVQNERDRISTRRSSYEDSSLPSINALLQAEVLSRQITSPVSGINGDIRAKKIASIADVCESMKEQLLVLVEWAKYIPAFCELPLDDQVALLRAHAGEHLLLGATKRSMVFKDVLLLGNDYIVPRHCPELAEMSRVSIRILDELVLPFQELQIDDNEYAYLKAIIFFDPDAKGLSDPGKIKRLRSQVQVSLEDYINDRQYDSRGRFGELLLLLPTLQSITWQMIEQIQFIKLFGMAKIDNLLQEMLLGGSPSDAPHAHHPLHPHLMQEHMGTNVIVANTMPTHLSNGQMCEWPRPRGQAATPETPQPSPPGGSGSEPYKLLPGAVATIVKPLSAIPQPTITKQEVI
Myeloid diff MLP – induction of myeloid progenitor differentiation, primary screen, cell-based, flow cytometry, MLPCN library; hit rate 1% among 360,000; ER-HoxA9 myeloid progenitors, lysozyme-GFP differentiation; calls only at 10 µM;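 active = normalized GFP-positive differentiation at or above the plate's own cutoff, the solvent-only control mean plus 3 SD; inconclusive = no clear call, values can overlap the other calls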;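 note: cells exposed to compound for four days before flow analysis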
Myeloid diff CP1 – inducers of myeloid progenitor differentiation, confirmation, cell-based, GFP/Mac1 flow cytometry, cherry pick 01; hit rate 2% among 2,300; ER-HoxA9 myeloid progenitors, GFP/Mac1 double-positive flow; AID 651706, 2012; calls only; shares compounds with Myeloid diff MLP;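 active = share of green or green-and-red cells above 9 and 9% in run 1 or 4 and 3% in run 2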
GFP autofluor – counter-screen for myeloid differentiation promoters: compound fluorescence. shares compounds with Myeloid diff MLP. ER-HoxA9 myeloid progenitors, no estrogen, GFP autofluorescence flow cytometry; vehicle wells 0%, positive control 100%. fluorescence response, % (test concentration not listed). hit rate 7.4% among 2,300;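 active = over 5% cells positive for green fluorescent reporter, or over 2% positive for both it and APC stain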
Calls only; i = inactive; ? = inconclusive; nt = not tested or not shown; + = active, no number. Sampled rows, rich in hits. Any-hit rate of the full collection: about 2.1%.

SMILES	TPT1 inh	Rpn11 block	HNF4A DNA FP	Myeloid diff MLP	Myeloid diff CP1	GFP autofluor
Cc1ccc(S(=O)(=O)CCC(=O)OCC(=O)Nc2cc(S(=O)(=O)N3CCOCC3)ccc2C)cc1	i	i	i	i	nt	nt
Cc1cc(C)c(S(=O)(=O)Nc2nnc(C)s2)c(C)c1	i	i	i	i	i	i
Cc1ccc(/C=N/Nc2nc3ccccc3s2)o1	i	i	i	i	i	i
COC(=O)C[C@H]1CC[C@H](NC(=O)c2ccc(F)cc2)[C@@H](CO)O1	nt	nt	i	i	nt	nt
Cc1cc(S(=O)(=O)N(Cc2ccccc2F)C2CC2)ccc1-n1cnnn1	i	i	i	i	i	i
CCOc1ccccc1OC(=O)c1ccco1	i	i	i	i	i	i
CCN(CC)CCNC(=O)c1cn(CC)c2ccc(S(=O)(=O)N(C)C3CCCCC3)cc2c1=O	i	i	i	i	nt	nt
Cc1ccc(N(C(=O)Cn2nnc(-c3cccs3)n2)C(C(=O)NC2CCCC2)c2ccncc2)cc1 (stereo not given)	i	i	i	i	i	i
CCOC(=O)C1CCN(C(=O)/C(C)=C\c2ccccc2)CC1	i	i	i	i	nt	nt
CC1(C)O[C@H]2CC(=O)OC[C@@]23C1CC(=O)[C@]1(C)C3CC[C@@]2(C)[C@H](c3ccoc3)OC(=O)[C@H]3O[C@]321 (stereo not given in full)	i	i	i	+	i	i
N#CCCN(C(=O)COc1ccc(C#N)cc1)c1ccc(F)cc1	i	i	i	i	i	i
N#Cc1ccc(-c2csc(NC(=O)/C=C/c3cccs3)n2)cc1	i	i	i	+	i	i
CN(CCCn1ccc(NC(=O)OCc2ccccc2)nc1=O)CCc1ccccn1	nt	i	i	i	nt	nt
Cc1cc(C)nc(SCc2nnc(SCC(=O)Nc3nccs3)n2Cc2ccco2)n1	i	i	i	i	nt	nt
O=C(O)CNC(=O)c1ccccc1Br	i	i	i	i	nt	nt
CCOC(=O)C1(C)CCN1C(=O)c1ccc2ccccc2c1 (stereo not given)	nt	i	i	i	nt	nt
CN(C(=O)C(C)(C)C)[C@H]1C[C@H]2c3[nH]c4ccccc4c3CCN2C(=O)[C@H]1CO	nt	i	i	i	i	i
CC(=O)c1c(N2CCOCC2)nc(=S)n(-c2ccc([N+](=O)[O-])cc2)c1C	i	i	i	i	i	i
Cc1cc(C)cc(N2C(N)=NC(N)=NC2c2ccccc2F)c1 (stereo not given)	i	i	i	i	i	i
O=C(NCCCn1ccnc1)NC(C(F)(F)F)C(F)(F)F	i	i	i	i	i	i
CN=C(Nc1ccccc1)SC1CC(=O)N(c2ccc(C(=O)OC)cc2)C1=O (stereo not given)	i	i	i	i	nt	nt
Oc1ccccc1N=Cc1c(O)ccc2ccccc12	nt	nt	i	+	i	i
CCSC1=C(C#N)C(c2ccc(OC)c(OC)c2)CC(=O)N1 (stereo not given)	i	i	i	i	nt	nt
Cc1ccc(S(=O)(=O)N2C[C@H]3C(=O)C[C@@H](c4ccccc4)N(S(=O)(=O)c4ccc(Br)cc4)[C@H]3C[C@H]2c2ccccc2)cc1	nt	i	i	+	i	i
CC(=O)N1CN(C2CCCC2)Cc2c1sc1c2CCCC1	i	i	i	i	i	i
SMILES	TPT1 inh	Rpn11 block	HNF4A DNA FP	Myeloid diff MLP	Myeloid diff CP1	GFP autofluor
Cc1ccc(C=Nc2ccc(N(C)C)cc2)o1	i	i	i	i	i	i
COc1ccc(-c2csc(C(NC(C)=O)c3cccc(F)c3)n2)cn1 (stereo not given)	nt	i	i	+	i	i
Cc1ccc(N(CC(=O)N/N=C/c2ccc(OC3CSC3)cc2)S(=O)(=O)c2ccccc2)cc1	i	i	i	i	nt	nt
CCN(CC)CCNC(=O)c1cn(C)c2ccc(S(=O)(=O)N(C)C3CCCCC3)cc2c1=O	i	i	i	i	i	i
COC(=O)c1nnn(-c2ccsc2C(=O)OC)c1C(=O)OC	i	i	i	i	nt	nt
COc1ccc2[nH]c(=O)c(CN(Cc3ccco3)Cc3nnnn3Cc3ccccc3)cc2c1	i	i	i	i	i	i
CCOCCCN1C(=O)C(=O)N(CC(=O)N2c3ccccc3NC(=O)CC2C)C1=O (stereo not given)	nt	i	i	i	nt	nt
CC[n+]1c(/C=C/c2ccc(OC)c(OC)c2)ccc2ccccc21	i	i	i	+	i	i
CCCCn1nc(NC(=O)CCC)c2cc3cc(OC)ccc3nc21	i	i	i	i	i	i

Compound activity deposited in PubChem BioAssay by several laboratories.
